# Several values for one entry are separate records, joined by “and”; a condition that tells them apart may be missing. Equal entries are not always repeated. About 79,000 compounds went through this panel and 15% of them were active in at least one assay; those are over-represented in the sample as a whole. Activity calls are given as the source filed them. Rule as the data show it: active = growth inhibition above about 70%; inactive = the rest.
# Assay: NCI Yeast Anticancer Drug Screen. Data for the bub3 strain (AID 167)
# Conditions: S. cerevisiae bub3 mutant strain, at 50.0 µM (retest, dose inferred, filed as 5.0), hits give high values
# Outline: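 Part of a panel of yeast mutants defective in DNA damage repair or cell cycle regulation. Each strain is grown with compound, and inhibition is calculated relative to solvent-treated cultures.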
row,Structure (SMILES),growth inhibition
1,Oc1ccc(N=Nc2ccccc2)c(O)c1.Oc1ccc(N=Nc2ccccc2)c(O)c1.[Cu],95% (active)
2,COC(=O)/C=N/O,-1% (inactive)
3,C=CCCCCO/N=C/c1c2c(O)c3c(O)c(C)c4c(c3c1O)C(=O)C(C)(O/C=C/C(OC)C(C)C(OC(C)=O)C(C)C(O)C(C)C(O)C(C)/C=C/C=C(\C)C(=O)N2)O4 (centres undefined),93% (active)
4,O=C(N/C(=C\c1ccc2c(c1)OCO2)c1nc2ccccc2s1)c1ccccc1,98% (active)
5,C=C1C[C@H](O)[C@H]2C(C[Se]c3ccccc3)C(=O)O[C@@H]2[C@H]2[C@H](C)C(O)C[C@@H]12 (some centres undefined),21% (inactive)
6,CC1=C(C(=O)Nc2ccccc2C)C(c2ccccc2F)C(C(=O)Nc2ccccc2C)=C(C)N1,2% (inactive)
7,COC(=O)CCC(NC(=S)N/N=C(\C)c1cnc2ccccc2n1)C(=O)OC (centres undefined),12% (inactive)
8,CC(=O)Oc1c2c(c(OC(C)=O)c3c1n(C(C)=O)c1ccccc1n3C(C)=O)n(C(C)=O)c1ccccc1n2C(C)=O,44% (inactive)
9,CCOc1c(N=Nc2ccc(Cl)cc2)c(-c2ccccc2)nn1C(N)=S,92% (active)
10,CC(=O)N(C1=CC(=O)c2ccccc2C1=O)c1ccc(Cl)cc1,98% (active)
11,O=C(C1=Cc2ccccc2OC1)N1CCN(c2cccc(Cl)c2)CC1,97% (active)
12,Oc1c(Cl)ccc2cccnc12,99% (active)
13,COc1ccc2c(Cc3cc(Cl)ccc3O)cncc2c1O,31% (inactive)
14,CCCCCCCCCCCC1=NCC(C)N1 (centres undefined),36% (inactive)
15,c1ccc2c(B(c3cccc4ccccc34)c3cccc4ccccc34)cccc2c1,99% (active)
16,CC(CCOP(=O)(O)OCCC(C)CC(C)(C)C)CC(C)(C)C (centres undefined),10% (inactive)
17,CC(C)(C)C(=O)CC(=O)C(F)(F)C(F)(F)C(F)(F)F.[Ag],98% (active)
18,Cc1ccc(S(=O)(=O)Nn2c(S)c(C#N)c(-c3ccc([N+](=O)[O-])cc3)c(C#N)c2=O)cc1,65% (inactive)
19,COC1=C(/C(=N/Nc2ccc([N+](=O)[O-])cc2[N+](=O)[O-])c2ccccc2)COC1=O,-3% (inactive)

# Same assay, conditions: S. cerevisiae bub3 mutant strain, at 50.0 µM, hits give high values
row,Structure (SMILES),growth inhibition
1,CC(=O)OC1=CC2=CCC3C(CCC4(C)C(C(C)=O)CCC34)C2(C)CC1 (centres undefined),-1.15% (inactive)
2,CC(=O)OCC(OC(C)=O)C(OC(C)=O)C(OC(C)=O)C(COC(C)=O)OC(C)=O (centres undefined),0.95% (inactive) and -9.35% (inactive) and 14.6% (inactive)
3,CCCC/C=C1/CCC(CN(C)C)C1=O (centres undefined),61.9% (inactive)
4,CCN1CCC(O)(/C=C/c2ccccc2C)C(C(=O)/C=C/c2ccccc2C)C1 (centres undefined),98.5% (active)
5,Cc1c(Cl)ccc2c(C(O)CNCc3ccccc3)cc(-c3ccc(Cl)cc3)nc12 (centres undefined),12.1% (inactive)
6,COc1ccc(C2CC(c3c(O)ccc4ccccc34)=NN2)cc1OC (centres undefined),90.5% (active)
7,O=c1[nH]c2c([N+](=O)[O-])cc(Cl)cc2nc1/C=C(\O)c1ccco1,32.6% (inactive)
8,NC1c2ccccc2-c2ccc([N+](=O)[O-])cc21 (centres undefined),-12.2% (inactive)
9,CN(C(=O)c1ccccc1)C1(COC(=O)c2ccccc2)CCCCC1,65.7% (inactive)
10,CCOC(=O)Nc1cc2c(cc1Br)-c1ccccc1C2O (centres undefined),69.4% (inactive)
11,O=C(/C=C(/Nc1ccccc1)C(=O)c1ccccc1)c1ccccc1,74% (active)
12,Nc1ccc2[nH]c3ccccc3c2c1,25.2% (inactive)
13,Clc1ccc([I+]c2cccs2)cc1,98% (active)
14,CCCCCCC(C)S(=O)(=O)c1ccc(C)cc1 (centres undefined),17.1% (inactive)
15,COC(=O)/C(=C/C=C(c1ccccc1)c1ccccc1)N(C(C)=O)C(C)=O,99.7% (active)
16,Oc1ccc(Cc2cccc(Br)c2)c(O)c1,99.4% (active)
17,O=C(NNc1nc(-c2ccccc2)cs1)C(F)(F)F,85.7% (active)
18,Nc1nc(-c2ccc(Cl)cc2)cs1,97.8% (active)
19,Cc1cc(C)nc(CCSS(=O)(=O)O)c1,40.9% (inactive)
20,CC1(C)OC2C(COC(c3ccccc3)(c3ccccc3)c3ccccc3)OC(n3cnc4c(N)ncnc43)C2O1 (centres undefined),48.2% (inactive)

row,Structure (SMILES),growth inhibition
1,Oc1ccc(N=Nc2ccccc2)c(O)c1.Oc1ccc(N=Nc2ccccc2)c(O)c1.[Cu],97% (active)
2,COC(=O)/C=N/O,-14.9% (inactive)
3,C=CCCCCO/N=C/c1c2c(O)c3c(O)c(C)c4c(c3c1O)C(=O)C(C)(O/C=C/C(OC)C(C)C(OC(C)=O)C(C)C(O)C(C)C(O)C(C)/C=C/C=C(\C)C(=O)N2)O4 (centres undefined),79.9% (active)
4,O=C(N/C(=C\c1ccc2c(c1)OCO2)c1nc2ccccc2s1)c1ccccc1,96.8% (active)
5,C=C1C[C@H](O)[C@H]2C(C[Se]c3ccccc3)C(=O)O[C@@H]2[C@H]2[C@H](C)C(O)C[C@@H]12 (some centres undefined),21.8% (inactive)
6,CC1=C(C(=O)Nc2ccccc2C)C(c2ccccc2F)C(C(=O)Nc2ccccc2C)=C(C)N1,20.2% (inactive)
7,COC(=O)CCC(NC(=S)N/N=C(\C)c1cnc2ccccc2n1)C(=O)OC (centres undefined),26.8% (inactive)
8,CC(=O)Oc1c2c(c(OC(C)=O)c3c1n(C(C)=O)c1ccccc1n3C(C)=O)n(C(C)=O)c1ccccc1n2C(C)=O,69.8% (inactive)
9,OCC(O)C(O)C(O)C(O)C(SCc1ccccc1)SCc1ccccc1 (centres undefined),-3.7% (inactive) and -7.25% (inactive) and 2.05% (inactive)
10,CCOc1c(N=Nc2ccc(Cl)cc2)c(-c2ccccc2)nn1C(N)=S,92.4% (active)
11,CC(=O)N(C1=CC(=O)c2ccccc2C1=O)c1ccc(Cl)cc1,90.5% (active)
12,O=C(C1=Cc2ccccc2OC1)N1CCN(c2cccc(Cl)c2)CC1,89.5% (active)
13,Oc1c(Cl)ccc2cccnc12,92.8% (active)
14,COc1ccc2c(Cc3cc(Cl)ccc3O)cncc2c1O,96% (active)
15,CCCCCCCCCCCC1=NCC(C)N1 (centres undefined),45% (inactive)
16,c1ccc2c(B(c3cccc4ccccc34)c3cccc4ccccc34)cccc2c1,98.8% (active)
17,CC(CCOP(=O)(O)OCCC(C)CC(C)(C)C)CC(C)(C)C (centres undefined),71.4% (active)
18,CC(C)(C)C(=O)CC(=O)C(F)(F)C(F)(F)C(F)(F)F.[Ag],87.8% (active)
19,Cc1ccc(S(=O)(=O)Nn2c(S)c(C#N)c(-c3ccc([N+](=O)[O-])cc3)c(C#N)c2=O)cc1,54.6% (inactive)
20,COC1=C(/C(=N/Nc2ccc([N+](=O)[O-])cc2[N+](=O)[O-])c2ccccc2)COC1=O,93.3% (active)
